Bioassay records deposited in PubChem BioAssay by National Center for Advancing Translational Sciences (NCATS).
This is a sample that favours compounds with a hit; in the whole collection about 21% have one here.
CHX counter: counter-screen hit for Shiga toxin inhibitors, cycloheximide | AID 2314 | 12% of 300,000 active | max response, % | cell reporter, cycloheximide protein synthesis inhibition counterscreen; in the data active = max response mostly above about 13%, no sharp cut-off; inactive = mostly below about 14%; also: read at 38.3 µM for the half of the compounds with a filed dose; 0% is about no effect
Shiga toxin inh: Shiga toxin inhibition; 9.2% of 290,000 active; inhibition, % at 38.7 µM; Vero cells, Shiga toxin protein synthesis inhibition reporter; in the data active = inhibition mostly above about 28%, no sharp cut-off; inactive = mostly below about 43%; also: 0% is about no effect
Pf growth 96h: inhibits malaria parasite growth, 96 h; AID 504834; Potency, µM (top dose mostly 28.7 µM), inactives show at the top dose activity change, negative = inhibition, hits mostly inhibitors; 6.9% of 320,000 active; P. falciparum luciferase reporter growth, 96 h; also: potency is read from the fitted curve at half-maximal effect; % is scaled to controls: 0 for no effect and ±100 for the full control effect
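Luminescence readout: decreased luciferase signal marks inhibited growth of reporter-expressing P. falciparum in infected red cells (2% hematocrit, 0.05% parasitemia final), exposed to compound two generations (96 h, 37 C, 5% CO2).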
HCMV antiviral: human cytomegalovirus inhibition; HFF cells, HCMV-luciferase reporter, 72 h; hits give low values; activity change, negative = inhibition, % at 57.5 µM; 4.5% of 410,000 active; AID 1259415; in the data active = activity change below about -60%; inconclusive = no clear call, values can overlap the other calls; inactive = above about -39%; also: % is scaled to controls: 0 for no effect and ±100 for the full control effect
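Compounds were evaluated in HFFs infected with an HCMV luciferase reporter virus (MOI 1 PFU/cell). Luciferase in lysates collected 72 h post infection served as the replication measure.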
HCV inh: HCV inhibition; Huh7.5.1 HCVcc-Cre infection, luciferase reporter, 44 h; Potency, µM (titrated, usually from 41.8 µM), for inactives: at the highest dose activity change, negative = inhibition, hits mostly inhibitors; 3.4% of 340,000 active; AID 651820; also: potency is read from the fitted curve at half-maximal effect; % is scaled to controls: 0 for no effect and ±100 for the full control effect
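Compounds are dispensed onto cells plated 4 h earlier at 1,000 per well, with HCVcc-Cre virus (about 0.5 moi) added next. Following 44 h of culture, luminescent signal is measured for 15 sec after 15 min with substrate at room temperature.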
Pf growth 48h: P. falciparum growth inhibition at 48 hours (one generation) | P. falciparum luciferase growth in erythrocytes, 48 h | Potency, µM (doses to about 28.7 µM), inactives show at the highest dose activity change, negative = inhibition, actives largely listed as inhibitors | 5.9% of 310,000 active | AID 504832; also: potency is read from the fitted curve at half-maximal effect; % is scaled to controls: 0 for no effect and ±100 for the full control effect
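Luciferase-expressing parasites in RBCs, 2% Hct / 0.1% parasitemia final; RPMI 1640 + 0.5% Albumax; 37 C, 5% CO2, one generation; luminescence read-out, lower signal = inhibition.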
Numbers without * were called inactive; ! = a repeat was not active; [ ] = dose if it differs, or a comment. Unless noted, calls follow the shape of the dose curve; as a rule, active = well fitted inhibition curve with a large enough effect; inconclusive = small, poorly fitted or top-dose-only effect, or another doubt; inactive = no such curve, though single readings can be large or run the other way.

What do the screens show for `Nn1cnnc1N/N=C\c1ccc(-c2ccccc2[N+](=O)[O-])o1`?
CHX counter: 17*; Shiga toxin inh: 12; Pf growth 96h: 38%; HCMV antiviral: 105; HCV inh: -22%; Pf growth 48h: -6%

Results for O=C(Cn1cnc2ccccc21)N/N=C/c1ccccc1 ?
CHX counter: 0; Shiga toxin inh: -18; Pf growth 96h: 29%; HCMV antiviral: 12; HCV inh: 8%; Pf growth 48h: 5%

How did NC(=O)C1CCCN(C(=O)c2ccc(-c3cccc(Cl)c3Cl)o2)C1 (stereo not drawn) do in these assays?
Pf growth 96h: 170%; HCMV antiviral: 48; HCV inh: inconclusive; Pf growth 48h: 160%

How did O=C(CCS(=O)(=O)Cc1ccccc1F)NCCc1ccc(Cl)cc1 do in these assays?
CHX counter: 1; Shiga toxin inh: -6; Pf growth 96h: -7%; HCMV antiviral: -28; HCV inh: 10%; Pf growth 48h: 40%

What do the screens show for `Nc1nc(N(Cc2ccccc2)Cc2ccccc2)nc(C(F)(F)F)n1`?
Pf growth 96h: inconclusive; HCMV antiviral: 14; HCV inh: inconclusive; Pf growth 48h: inconclusive

How did CCc1ccccc1-n1c(SCC(=O)Nc2ccc3c(c2)OCCO3)nc2[nH]ncc2c1=O do in these assays?
CHX counter: 53*; Shiga toxin inh: 112*; Pf growth 96h: -7%; HCMV antiviral: -34; HCV inh: inconclusive; Pf growth 48h: -39%

What do the screens show for `C[C@@]12CCC3[C@@](CCC4[C@@]3(C)CCC[C@@]4(C)C(=O)N3CCOCC3)(CC1=O)C2` (stereo partly drawn)?
HCMV antiviral: -19; HCV inh: -15%

What do the screens show for `CCOC(=O)N1CCN(C(=O)c2ccc3c(c2)sc2nc(-c4ccc(OC)cc4)cn23)CC1`?
CHX counter: 25*; Shiga toxin inh: 51; Pf growth 96h: -4%; HCV inh: 14µM*!; Pf growth 48h: inconclusive

Results for O=c1c(=O)n(-c2ccc(F)c(F)c2)ccn1Cc1ccc(F)cc1Cl ?
HCMV antiviral: -31

What do the screens show for `O=C(O)CCC(=O)Nc1ccc(C(=O)OC2CCCCC2)cc1`?
CHX counter: -2; Shiga toxin inh: -9; Pf growth 96h: 10%; HCMV antiviral: -3; HCV inh: 7%

Results for COc1cc(NC(=O)Cn2cnc3c(OCc4ccccc4)ncnc32)cc(OC)c1OC ?
HCMV antiviral: -14; HCV inh: inconclusive

What do the screens show for `COc1cccc(NC(=O)N2CCCC2)c1`?
CHX counter: 27; Shiga toxin inh: 54*; Pf growth 96h: 20%; HCMV antiviral: -1; HCV inh: 4%; Pf growth 48h: 78%

What do the screens show for `CCc1ccc(O)c(-c2cc(C(=O)Nc3cccnc3)[nH]n2)c1`?
CHX counter: 28*; Shiga toxin inh: 93*; Pf growth 96h: 0.41µM*; HCMV antiviral: 25; HCV inh: inconclusive; Pf growth 48h: inconclusive

How did O=C(COc1ccccc1Cl)Nc1nc(-c2cccs2)cs1 do in these assays?
CHX counter: 13; Shiga toxin inh: 3; Pf growth 96h: 9%; HCMV antiviral: -5; HCV inh: inconclusive; Pf growth 48h: -12%

How did CN(C)c1nc2ccccc2n(C)c1=O do in these assays?
CHX counter: 4; Shiga toxin inh: -4; Pf growth 96h: 11%; HCMV antiviral: inconclusive; HCV inh: -5%; Pf growth 48h: 0%

How did CCC(C)NCC(=O)Nc1ccc(S(N)(=O)=O)cc1 (stereo not drawn) do in these assays?
CHX counter: 2; Shiga toxin inh: -10; Pf growth 96h: inconclusive; HCMV antiviral: 20; HCV inh: -10%; Pf growth 48h: 1%

How did FC(F)(F)c1cccc(NC(=S)Nc2ccc(Cl)cc2Cl)c1 do in these assays?
CHX counter: -4; Shiga toxin inh: -8; Pf growth 96h: inconclusive; HCMV antiviral: 2; HCV inh: 19%; Pf growth 48h: inconclusive

How did CCCNC(=O)c1ccccc1N1CCN(CCCCN2C(=O)C3CCCCN3C2=O)CC1 (stereo not drawn) do in these assays?
CHX counter: -2; Pf growth 96h: 10µM*; HCMV antiviral: 12; HCV inh: -1%; Pf growth 48h: -9%

How did S=C(Nc1ccccc1)Nc1ccccn1 do in these assays?
HCMV antiviral: 31

What do the screens show for `CCOc1cc(N2CCOCC2)c(OCC)cc1NC(=O)CSc1nccc(C)n1`?
CHX counter: 2; Shiga toxin inh: 23; Pf growth 96h: inconclusive; HCMV antiviral: 14; HCV inh: inconclusive; Pf growth 48h: inconclusive

How did COc1cccc(NC(=O)Nc2cc(C)on2)c1 do in these assays?
CHX counter: 23*; Pf growth 96h: -28%; HCMV antiviral: 8; HCV inh: 3%; Pf growth 48h: 32%

What do the screens show for `CCN(Cc1ccccc1)S(=O)(=O)c1cc(C(=O)NC(C)C2CC3CCC2C3)ccc1OC` (stereo not drawn)?
CHX counter: 8; Shiga toxin inh: -3; Pf growth 96h: inconclusive; HCMV antiviral: -88*; HCV inh: 11µM*; Pf growth 48h: inconclusive

Results for COc1ccc(C(CC(=O)Nc2ccc(OC)c(OC)c2)N2Cc3ccccc3C2=O)cc1 (stereo not drawn) ?
HCMV antiviral: 25

Results for [O-][n+]1ccccc1SCc1ccccc1 ?
Pf growth 96h: 58%; HCMV antiviral: -7; HCV inh: inconclusive; Pf growth 48h: inconclusive

Results for O=C1N(Cc2ccccc2Cl)c2ccccc2C1(O)c1c[nH]c2ccccc12 (stereo not drawn) ?
HCMV antiviral: -94*

How did COc1ccccc1NC(=O)CSc1nc2ccccc2c(=O)n1CCNC(C)=O do in these assays?
CHX counter: -4; Shiga toxin inh: -25; Pf growth 96h: 8.3µM*; HCMV antiviral: -20; HCV inh: 9%; Pf growth 48h: inconclusive

What do the screens show for `O=C(NNC(=S)Nc1ccc(Br)cc1)c1ccccc1`?
CHX counter: 23*; Shiga toxin inh: 34; Pf growth 96h: inconclusive; HCMV antiviral: 64; HCV inh: 10%; Pf growth 48h: 82%

Results for O=C(NC1CCCc2ccccc21)c1ccccc1Br (stereo not drawn) ?
CHX counter: -3; Shiga toxin inh: -13; Pf growth 96h: inconclusive; HCMV antiviral: -4; HCV inh: 9%; Pf growth 48h: 9%

How did O=C(NC1CC2CCCC(C1)N2CC(=O)N1CCCc2ccccc21)C1CCCCC1 (stereo not drawn) do in these assays?
CHX counter: 1; Shiga toxin inh: -3; Pf growth 96h: 15µM*; HCMV antiviral: 3; HCV inh: 6%; Pf growth 48h: -9%

What do the screens show for `Cn1cccc1/C=N/NC(=O)Cc1ccccc1`?
CHX counter: 11; Shiga toxin inh: 21; Pf growth 96h: inconclusive; HCMV antiviral: 22; HCV inh: -7%; Pf growth 48h: 5%
